Like-named read-outs stand apart in the source and are kept apart here.
Legend:
PI4KA = system: PI4KA; parameters: species or system human, MV4-11 + K-562 + COLO205 + SK-N-BE2 + OVCAR-8; conditions: read-out: apparent Kd; compound concentrations: 100 nM and 1000 nM (sheet 'Samples'), CATDS: 8.4526475439373194E-2; n = 1
PIK3C2A = system: PIK3C2A; parameters: species or system human, MV4-11 + K-562 + COLO205 + SK-N-BE2 + OVCAR-8; conditions: read-out: apparent Kd; compound concentrations: 100 nM and 1000 nM (sheet 'Samples'), CATDS: 5.6745724082573501E-2; n = 1
PIK3C2B = system: PIK3C2B; parameters: species or system human, MV4-11 + K-562 + COLO205 + SK-N-BE2 + OVCAR-8; conditions: read-out: apparent Kd; compound concentrations: 100 nM and 1000 nM (sheet 'Samples'), CATDS: 8.3411679268076702E-2; n = 1
PIM2 = system: PIM2; parameters: species or system human, MV4-11 + K-562 + COLO205 + SK-N-BE2 + OVCAR-8; conditions: read-out: apparent Kd; compound concentrations: 100 nM and 1000 nM (sheet 'Samples'), CATDS: 5.9438014075045897E-2; n = 1
PIP4K2C = system: PIP4K2C; parameters: species or system human, MV4-11 + K-562 + COLO205 + SK-N-BE2 + OVCAR-8; conditions: read-out: apparent Kd; compound concentrations: 100 nM and 1000 nM (sheet 'Samples'), CATDS: 1; n = 1
PKM = system: PKM; parameters: species or system human, MV4-11 + K-562 + COLO205 + SK-N-BE2 + OVCAR-8; conditions: read-out: apparent Kd; compound concentrations: 100 nM and 1000 nM (sheet 'Samples'), CATDS: 1; n = 1
STK26 = system: STK26; parameters: species or system human, MV4-11 + K-562 + COLO205 + SK-N-BE2 + OVCAR-8; conditions: read-out: apparent Kd; compound concentrations: 100 nM and 1000 nM (sheet 'Samples'), CATDS: 0.52714165558765103; n = 1
PRKCI = system: PRKCI; parameters: species or system human, MV4-11 + K-562 + COLO205 + SK-N-BE2 + OVCAR-8; conditions: read-out: apparent Kd; compound concentrations:100 nM and 1000 nM (sheet 'Samples'); n = 1
PDGFRB = system: PDGFRB; parameters: species or system human, MV4-11 + K-562 + COLO205 + SK-N-BE2 + OVCAR-8; conditions: read-out: apparent Kd; compound concentrations: 100 nM and 1000 nM (sheet 'Samples'), CATDS: 1; n = 1
PRKCQ = system: PRKCQ; parameters: species or system human, MV4-11 + K-562 + COLO205 + SK-N-BE2 + OVCAR-8; conditions: read-out: apparent Kd; compound concentrations: 100 nM and 1000 nM (sheet 'Samples'), CATDS: 1; n = 1
PRKAG1 = system: PRKAG1; parameters: species or system human, MV4-11 + K-562 + COLO205 + SK-N-BE2 + OVCAR-8; conditions: read-out: apparent Kd; compound concentrations:100 nM and 1000 nM (sheet 'Samples'); n = 1
PRKAG2 = system: PRKAG2; parameters: species or system human, MV4-11 + K-562 + COLO205 + SK-N-BE2 + OVCAR-8; conditions: read-out: apparent Kd; compound concentrations:100 nM and 1000 nM (sheet 'Samples'); n = 1
ACOX1 = conditions: read-out: apparent Kd, n = 1
AKT3 = conditions: read-out: apparent Kd, n = 1
CDC42 = conditions: read-out: apparent Kd, n = 1
STK16 = conditions: read-out: apparent Kd, n = 1
RIOK2 = system: RIOK2; parameters: species or system human, MV4-11 + K-562 + COLO205 + SK-N-BE2 + OVCAR-8; conditions: read-out: apparent Kd, compound concentrations: 100 nM and 1000 nM (sheet 'Samples'), n = 1
Q6ZSR9 = Q6ZSR9 (human, UniProt Q6ZSR9); parameters: species or system MV4-11 + K-562 + COLO205 + SK-N-BE2 + OVCAR-8; conditions: read-out: apparent Kd, n = 1
Sequence of Q6ZSR9 (Q6ZSR9 whole entry, looked up): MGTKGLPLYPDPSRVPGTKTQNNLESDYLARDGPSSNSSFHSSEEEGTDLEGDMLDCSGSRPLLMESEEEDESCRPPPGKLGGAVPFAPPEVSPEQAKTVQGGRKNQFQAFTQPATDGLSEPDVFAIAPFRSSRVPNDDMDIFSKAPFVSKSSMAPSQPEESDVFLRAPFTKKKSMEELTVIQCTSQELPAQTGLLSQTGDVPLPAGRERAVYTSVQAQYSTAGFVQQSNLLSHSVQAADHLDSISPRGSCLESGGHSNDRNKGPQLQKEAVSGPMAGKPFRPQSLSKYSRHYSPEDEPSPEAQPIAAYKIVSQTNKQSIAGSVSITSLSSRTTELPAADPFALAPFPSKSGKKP

RPS6KB1 = system: RPS6KB1; parameters: species or system human, MV4-11 + K-562 + COLO205 + SK-N-BE2 + OVCAR-8; conditions: read-out: apparent Kd, n = 1
TAOK1 = system: TAOK1; parameters: species or system human, MV4-11 + K-562 + COLO205 + SK-N-BE2 + OVCAR-8; conditions: read-out: apparent Kd; compound concentrations: 100 nM and 1000 nM (sheet 'Samples'), CATDS: 1; n = 1
[1] = compound concentrations:100 nM and 1000 nM (sheet 'Samples')

## Nc1ncc(-c2ccc3nccc(-c4ccncc4)c3c2)cc1S(=O)(=O)N1CCCCC1 [GSK1693850A]
PI4KA
  potency estimated from few doses: 0.464 µM
PIK3C2A
  potency estimated from few doses: 2.32 µM
PIK3C2B
  potency estimated from few doses: 0.483 µM
PIM2
  potency estimated from few doses: 1.79 µM

## COc1cc(Nc2nccc(N3CCC(NC(=O)C(C)c4ccc(Cl)cc4)C3)n2)cc(OC)c1OC (stereo not shown) [GSK1379757A]
PIP4K2C
  potency estimated from few doses: 1.64 µM

## Cn1cc(C2=C(c3cn(C)c4ccc(OCc5ccccc5)cc34)C(=O)NC2=O)c2ccccc21 [RO0317432-000]
PKM
  potency estimated from few doses: 1.86 µM

## Cn1ccc(-c2cccc(Nc3ccnc4cc(-c5nccs5)ccc34)c2)n1 [GW525701_KCGS]
STK26
  potency estimated from few doses: 1.37 µM

## CCn1c(-c2nonc2N)nc2ccccc21 [SB-693162]
PRKCI
  potency estimated from few doses: 2.41 µM

## COc1ccc(NC(=O)Nc2ccc(C)c(-c3ccc(C(=O)Nc4ccncc4)cc3)c2)cc1 [GSK1398475A]
PDGFRB
  potency estimated from few doses: 1.68 µM

## CO/N=C(\c1ccccc1)c1cnn(-c2ccccc2)c1N [RO1163374-000]
PRKCQ
  potency estimated from few doses: 2.21 µM

## COc1ccccc1-c1ccc2c(NC(=O)C3CC3)n[nH]c2n1 [SB-711239]
PRKAG1
  potency estimated from few doses: 1.19 µM
PRKAG2
  potency estimated from few doses: 1.27 µM

## Lestaurtinib
ACOX1; compound concentrations:100 nM and 1000 nM (sheet 'Lestaurtinib' of Supplementary Table 1),run:Lestaurtinib_02364_R2,Plate:MR002
  potency estimated from few doses: 1.36 µM
ACOX1; compound concentrations:100 nM and 1000 nM (sheet 'Lestaurtinib' of Supplementary Table 1),run:Lestaurtinib_02624_R1,Plate:MR020
  potency estimated from few doses: 1.67 µM
AKT3; compound concentrations:100 nM and 1000 nM (sheet 'Lestaurtinib' of Supplementary Table 1),run:Lestaurtinib_02339_R2,Plate:MR001
  potency estimated from few doses: 1.91 µM
AKT3; compound concentrations:100 nM and 1000 nM (sheet 'Lestaurtinib' of Supplementary Table 1),run:Lestaurtinib_03172_R3,Plate:MR031
  potency estimated from few doses: 1.54 µM
CDC42; compound concentrations:100 nM and 1000 nM (sheet 'Lestaurtinib' of Supplementary Table 1),run:Lestaurtinib_02437_R1,Plate:MR007
  potency estimated from few doses: 1.44 µM
CDC42; compound concentrations:100 nM and 1000 nM (sheet 'Lestaurtinib' of Supplementary Table 1),run:Lestaurtinib_02765_R3,Plate:MR026
  potency estimated from few doses: 1.44 µM
STK16; compound concentrations:100 nM and 1000 nM (sheet 'Lestaurtinib' of Supplementary Table 1),run:Lestaurtinib_02422_R1,Plate:MR006
  potency estimated from few doses: 1.43 µM
STK16; compound concentrations:100 nM and 1000 nM (sheet 'Lestaurtinib' of Supplementary Table 1),run:Lestaurtinib_03260_R1,Plate:MR033
  potency estimated from few doses: 1.34 µM

## Cl.c1ccc(Oc2ccc(Nc3ncc(-c4ccccc4)o3)cc2)cc1 [GW641155A]
RIOK2; CATDS: 1
  potency estimated from few doses: 2.14 µM

## CCn1c(-c2nonc2N)nc2cnc(Oc3cccc(NC(=O)c4ccc(N(C)C)cc4)c3)cc21 [GSK248233A]
Q6ZSR9; [1]
  potency estimated from few doses: 2.12 µM
RPS6KB1; [1]
  potency estimated from few doses: 0.978 µM

## O=C(NCCNc1ccnc(Nc2ccc(F)cc2)n1)Nc1ccc2c(c1)OCO2 [GSK1379882A]
TAOK1
  potency estimated from few doses: 1.25 µM

## Cc1nnc(-c2ccc(C)c(-c3ccc(C(=O)Nc4ccc(NS(C)(=O)=O)cc4)cc3)c2)o1 [GW702865X]
TAOK1
  potency estimated from few doses: 1.62 µM

## Nc1nonc1-c1nc2cnccc2n1C1CC1 [SB-736302]
RPS6KB1; compound concentrations: 100 nM and 1000 nM (sheet 'Samples'), CATDS: 0.26812352090996999
  potency estimated from few doses: 0.794 µM

## COc1ccc2ncn(-c3cc(O[C@H](C)c4ccccc4C(F)(F)F)c(C(N)=O)s3)c2c1 [GSK317315A]
RIOK2; CATDS: 0.34769297632871299
  potency estimated from few doses: 1.94 µM

## COC[C@H](NC1=NC(=O)/C(=C/c2ccc3ncccc3c2)S1)c1ccccc1 [RO4595946-000]
Q6ZSR9; compound concentrations: 100 nM and 1000 nM (sheet 'Samples'), CATDS: 1
  potency estimated from few doses: 1.58 µM
